Laboratory results from PubChem BioAssay AID1007 (NMMLSC, 2008).
In all, about 190,000 compounds went through this assay and about 80 (0.04%) were called active. These entries were drawn from the full list. A number with no mark means an inactive call. No stated cut-off is given here; in the data, active means inhibition above about 40%.

Each compound was assayed against Bcl-2-like protein 1 (Homo sapiens) (UniProt Q07817) (assay: Bcl-XL/Bim peptide interaction blockers – biochemical, multiplexed, bead flow cytometry, human Bcl-XL, primary screen (AID 1007)). Details: Bim peptide-Bcl-XL binding, fluorescence, at 10 µM, hits give high values.
Chain of Bcl-2-like protein 1 (Homo sapiens) (Q07817 whole entry, looked up): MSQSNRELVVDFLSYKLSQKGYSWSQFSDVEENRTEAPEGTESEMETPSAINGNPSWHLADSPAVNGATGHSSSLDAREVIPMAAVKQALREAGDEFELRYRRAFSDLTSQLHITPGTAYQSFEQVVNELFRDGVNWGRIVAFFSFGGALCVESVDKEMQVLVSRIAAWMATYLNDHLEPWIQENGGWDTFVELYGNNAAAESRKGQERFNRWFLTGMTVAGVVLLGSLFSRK
Compound `O=C1COc2ccc(C(=O)COC(=O)c3cccnc3Cl)cc2N1` has an inhibition of -3%.
With `O=C(CCS(=O)(=O)Cc1ccccc1)Nc1ccc2c(c1)OCCO2` the inhibition was 0%.
With `NC1=NC2(CCCCC2)N(c2ccc(F)cc2F)C(N)=N1` the inhibition was -6%.
Work on `COc1ccc2ccccc2c1CNc1nnnn1C` yielded an inhibition of 1%.
Compound `CC(C)(C)NC(=O)COC(=O)c1cc(Br)ccc1Cl` has an inhibition of -9%.
In the case of `O=C(OCC(=O)N1CCOCC1)c1ccc(N2CCOCC2)c([N+](=O)[O-])c1`, the inhibition is reported as 1%.
For `Cc1nc(-c2ccc(Cl)cc2)sc1C(=O)CBr`, the inhibition was 0%.
For `Cc1cccc(NC(=O)c2cccc(C(F)(F)F)c2)c1`, the inhibition was -3%.
`CC[N+]1(CC)CC2=Cc3ccccc3CC2C1` (centres undefined) was tested, and the inhibition was -4%.
`CNC(=O)NC(=O)C(OC(=O)c1cccc(S(=O)(=O)N2CCCCC2)c1)c1ccccc1` (centres undefined) gave an inhibition of -4%.
For `CCCn1c(NC(=O)C23CC4CC(CC(O)(C4)C2)C3)nc2ccccc21`, the inhibition was -2%.
Compound `Cc1cc(C)n(CCNCc2c(C(=O)N3C[C@@H](C)O[C@@H](C)C3)nc3ccc(Cl)cn23)n1` has an inhibition of -1%.
For `O=C(N/N=C/c1ccccc1O)/C(=C/c1ccccc1)CCO`, the inhibition was -10%.
`CCOc1ccc(CCN2C(=O)c3cccnc3C2=O)cc1OCC` gave an inhibition of 0%.
`CC(=O)c1c(Nc2ccccc2)sc(C(=O)c2ccccc2)c1C` gave an inhibition of -6%.
`COc1ccc2nc(Nc3nc(-c4ccncc4)cs3)sc2c1` gave an inhibition of -1%.
`Cc1ccc(-c2c(C)n([O-])c3c([n+]2=O)CCC3)cc1` gave an inhibition of -3%.
In the case of `O=C(CO/N=C/c1ccccc1OC(F)F)NC1CCCC1`, the inhibition is reported as 1%.
`Cc1ccccc1N(C(=O)Cc1cccs1)C(C(=O)NC1CCCCC1)c1cn(C)nc1C` (centres undefined) gave an inhibition of -5%.
With `Cc1cc(NC(=O)CSc2nccn2-c2ccc([N+](=O)[O-])cc2)no1` the inhibition was -15%.
In the case of `Cc1nnc(SCC(=O)NNC(=O)c2ccc(Cl)cc2)n1CC1CCCO1` (centres undefined), the inhibition is reported as -6%.
`Cc1ccc(N(C(=O)Cc2cccs2)C(C(=O)NCC2CCCO2)c2ccncc2)cc1` (centres undefined) gave an inhibition of 2%.
For `Cc1cccc(N2CCN(c3ccc(C(N)=O)cc3[N+](=O)[O-])CC2)c1C`, the inhibition was 0%.
Work on `CCOc1ncccc1C(=O)N(CC)CC(=O)Nc1ccc(NC(C)=O)cc1` yielded an inhibition of -9%.
Compound `CN(c1ccccc1)S(=O)(=O)c1cc(C(=O)Nc2nc3ccccc3[nH]2)ccc1Cl` has an inhibition of 8%.
In the case of `COC(=O)CN1C(=S)N(c2ccccc2)C(=O)C1CC(=O)Nc1ccc(Cl)cc1` (centres undefined), the inhibition is reported as -5%.
Work on `N#C/C(=C(/O)COC(=O)COc1ccc(Cl)cc1)c1nc2ccccc2[nH]1` yielded an inhibition of -11%.
Work on `COCCCNC(=S)NCCNc1nc2cc(C)c(C)cc2cc1C#N` yielded an inhibition of -1%.
With `S=C(NCC1CCCO1)N1CCN(c2ccc(Cl)c(Cl)c2)CC1` (centres undefined) the inhibition was -1%.
Compound `CCn1cnc2scc(-c3ccc(C)c(C)c3)c2c1=O` has an inhibition of 0%.
In the case of `CC(C)Oc1ccc(CCc2nnc(SCC(=O)O)n2-c2ccccc2)cc1`, the inhibition is reported as -5%.
Compound `COc1ccccc1OCC(=O)OCn1c(SC)nnc(C)c1=O` has an inhibition of -7%.
`N=C1/C(=C/c2cccn2-c2cccc([N+](=O)[O-])c2)C(=O)N=C2SC=CN12` was tested, and the inhibition was -5%.
`Cc1c(C(=O)NCCN2C(=O)S/C(=C\c3cccs3)C2=O)cccc1[N+](=O)[O-]` gave an inhibition of -6%.
`CCCn1nc(NS(=O)(=O)c2ccccc2)c2cc3cc(C)ccc3nc21` gave an inhibition of 0%.
`Cc1ccc(NC(=O)CSc2nc(CSc3ccc(C)cc3)cc(=O)[nH]2)cc1` gave an inhibition of -1%.
`CN(C)C(CNC(=O)Cc1ccc([N+](=O)[O-])cc1)c1ccccc1` (centres undefined) showed an inhibition of -1%.
With `S=c1[nH]nc(-c2cccs2)n1/N=C/c1cccs1` the inhibition was 1%.
Work on `FC(F)(F)c1cccc(Cc2noc(CN3CCC(N4CCCCC4)CC3)n2)c1` yielded an inhibition of 0%.
In the case of `COc1ccc(C/C(C)=N/NC(=O)c2ccncc2)cc1`, the inhibition is reported as -3%.
Work on `Cc1ccc(N(C(=O)c2ccc(S(=O)(=O)N(C)C)cc2)C2C=CS(=O)(=O)C2)cc1` (centres undefined) yielded an inhibition of 0%.
`Cc1ccc(C(=O)/C=C/Nc2ccc(S(=O)(=O)Nc3onc(C)c3C)cc2)cc1` showed an inhibition of -1%.
In the case of `O=C(CNCc1ccc(Cl)cc1)Nc1cccc(C(=O)O)c1`, the inhibition is reported as -5%.
`CNS(=O)(=O)c1ccc(NC(=O)C2CC(=O)N(c3ccc(Cl)cc3)C2)cc1` (centres undefined) showed an inhibition of -2%.
For `CC(=O)Nc1ccc(NC(=O)C(C)n2c3ccccc3c3nc(=O)cc(C)n32)cc1` (centres undefined), the inhibition was 0%.
In the case of `O=C(O)c1cccc(NC(=S)N/N=C/c2c[nH]c3ccccc23)c1`, the inhibition is reported as -4%.
In the case of `CCOC(=O)CN1C(=O)N[C@@H](c2ccc(Br)cc2)C(C(C)=O)=C1C`, the inhibition is reported as -2%.
`COc1ccc(C(C(=O)NC2CCCCC2)N(C(=O)Cc2c[nH]c3ccccc23)c2ccccc2)cc1OC` (centres undefined) was tested, and the inhibition was 10%.
`COc1cc(CN(C)Cc2nc3cc(C(F)(F)F)ccc3c(=O)[nH]2)ccc1OC(F)F` was tested, and the inhibition was 0%.
For `COCCN(CCOC)S(=O)(=O)c1ccc(/C(O)=C(\C#N)c2nc3ccccc3[nH]2)cc1`, the inhibition was -3%.
With `O=C(NCc1ccccc1Cl)C1CCCO1` (centres undefined) the inhibition was 2%.
For `O=C(O)c1ccccc1-c1ccccc1C(=O)NCc1cccnc1`, the inhibition was -2%.
`Cc1ccccc1-n1nc(SCC(=O)O)sc1=S` gave an inhibition of 2%.
Compound `COc1ccc(-c2[nH]ncc2CN(C)Cc2cc(C)[nH]n2)c(F)c1` has an inhibition of -3%.
With `CCOCCCNC(=S)N1CCC(NC(=O)C2CCCCC2)CC1` the inhibition was -3%.
`CNC(=S)N/N=C/c1cn(Cc2ccc(C)cc2)c2ccccc12` showed an inhibition of -5%.
In the case of `COc1ccc(C(=O)C2CCCN(C(=O)c3cc4nc(C)cc(C)n4n3)C2)cc1F` (centres undefined), the inhibition is reported as -2%.
For `CC(C)NC(=O)C(=O)NCCCOC(C)C`, the inhibition was -6%.
Compound `NC(=S)N/N=C/c1coc2cc(Cl)ccc2c1=O` has an inhibition of -5%.
Compound `Cc1ccc(Nc2nnc(SCC(=O)c3cc4ccccc4o3)s2)cc1C` has an inhibition of -20%.
Work on `COc1cc(NC(=S)N2CCCC(C)C2)c(OC)cc1Cl` (centres undefined) yielded an inhibition of -7%.
`CC(C)COP(=O)(c1ccc(N(C)C)cc1)C(Nc1ccccc1)c1cccnc1` (centres undefined) was tested, and the inhibition was -15%.
Compound `CC1CC(=S)Nc2ccccc2N1Cc1ccccc1` (centres undefined) has an inhibition of -6%.
Work on `CSc1ccccc1NC(=O)Cc1ccc(Br)cc1` yielded an inhibition of -4%.
In the case of `CCCN(CC(=O)Nc1ccccc1C)C(=O)c1cc(=O)[nH]c2ccccc12`, the inhibition is reported as 2%.
`Cc1cc(=O)oc2c1c(C)nn2-c1ccc(Cl)cc1` showed an inhibition of 1%.
`COc1ccc(C(C)=O)cc1CSc1nc2nc(C)cc(C)n2n1` showed an inhibition of -2%.
In the case of `Cc1nc(S(=O)(=O)c2ccc(Br)cc2)nc2c1CCC2`, the inhibition is reported as 0%.
`COc1cc(C(=O)N2C(=O)c3cccc(N)c3C2=O)cc(OC)c1OC` was tested, and the inhibition was -2%.
Compound `Cc1ccc(C)c(OCC(=O)N2CCN(C(=O)c3ccco3)CC2)c1` has an inhibition of -8%.
Work on `COc1cc(C(=O)Nc2cc(C(F)(F)F)ccc2N2CCOCC2)ccc1O` yielded an inhibition of -6%.
For `CCCn1nc(Oc2nc(NC(C)C)nc(N(C)C)n2)ccc1=O`, the inhibition was -2%.
For `NS(=O)(=O)c1ccc(NC(=O)/C=C/c2ccccc2Cl)cc1`, the inhibition was 1%.
Work on `NNC(=O)COc1ccc(C2SCCS2)cc1` yielded an inhibition of 0%.
Work on `COc1ccc(-n2nnnc2SCC(=O)NCc2cccs2)cc1` yielded an inhibition of 1%.
In the case of `Cn1c(-c2ccc(F)cc2)cnc1SCC(=O)NNC(=O)Cc1ccccc1`, the inhibition is reported as 0%.
For `Cc1ccc(CC(=O)Nc2cccc(C#N)c2)cc1`, the inhibition was -4%.
`C[C@H](NC(=O)c1ccccc1Cl)C(=O)OCCOc1cccc(Cl)c1` was tested, and the inhibition was -14%.
`Cn1nnnc1NCc1ccc(Cl)c(Cl)c1` gave an inhibition of 0%.
For `COc1ccc(CNC(=O)C2CCN(S(C)(=O)=O)CC2)cc1`, the inhibition was -3%.
`CC(Nc1ccccc1)c1cccnc1` (centres undefined) gave an inhibition of -2%.
Work on `CCOC(=O)NC(=O)CSc1nnc(SCCC(=O)O)s1` yielded an inhibition of -10%.
Work on `O=C(Nc1ccccc1-c1ccccc1)c1cccs1` yielded an inhibition of -3%.
Work on `CC(C)(C)c1ccc(C(=O)NCc2nnc(SCC(=O)N3CCCc4ccccc43)n2-c2ccccc2)cc1` yielded an inhibition of -8%.
`Cc1ccc(O)c(-c2cc(C(=O)NCc3ccccc3)[nH]n2)c1` was tested, and the inhibition was -3%.
In the case of `C/C(N)=C(/C#N)C(=O)COC(=O)c1cc(-c2cccc(Br)c2)nc2ccccc12`, the inhibition is reported as -1%.
Compound `CCOC(=O)N1CCN(C(=O)c2ccccc2N(Cc2ccccc2)S(=O)(=O)c2ccc(OC)cc2)CC1` has an inhibition of 0%.
`Cc1ccc(S(=O)(=O)/N=S(\C)C(C)C)cc1` (centres undefined) was tested, and the inhibition was -3%.
`COc1ccccc1CNC(=O)CNC(=O)c1cn(-c2ccccc2OC)c(=O)c2ccccc12` showed an inhibition of -2%.
In the case of `CC(=O)OC(COc1ccc(F)cc1)Cn1cnc2ccccc21` (centres undefined), the inhibition is reported as -4%.
In the case of `O=C(Nc1ccc(F)c([N+](=O)[O-])c1)C1CC(=O)N(Cc2ccccc2)C1` (centres undefined), the inhibition is reported as 0%.
`Cc1ccnc2nc(C(=O)OCC(=O)N(CC(C)C)CC(C)C)nn12` was tested, and the inhibition was -7%.
Work on `Cc1ccc(OCC(=O)Nc2ccccc2Sc2ccc(Cl)cc2)c([N+](=O)[O-])n1` yielded an inhibition of 0%.
`O=C1N/C(=N\N=C\c2ccco2)SC1Cc1ccc(F)cc1` (centres undefined) was tested, and the inhibition was -4%.
For `CCNC(=O)NC(=O)C(C)OC(=O)C1CCN(S(=O)(=O)c2ccccc2F)CC1` (centres undefined), the inhibition was -2%.
`CN1CCN(/N=C2/C(=O)Nc3ccc([N+](=O)[O-])cc32)CC1` showed an inhibition of 0%.
`COc1ccc(CN2CCC(c3nc4ccc(Cl)cc4[nH]3)CC2)cc1` gave an inhibition of 0%.
`CC(=O)Nc1ccc(S(=O)(=O)N(C)c2ccc(OCC(=O)OCC(=O)N3CCCCC3)cc2)cc1` was tested, and the inhibition was -3%.
With `Cc1cc(C)cc(NC(=O)COC(=O)c2cc(C)oc2C)c1` the inhibition was -4%.
`O=C(CN1CCN(C/C=C/c2ccccc2)CC1)Nc1ccc(F)cc1F` showed an inhibition of -1%.
`CN=C(c1ccccc1)c1c(C)cccc1C` gave an inhibition of -9%.
For `COc1cccc(OCCCN2CCCCCC2)c1`, the inhibition was -1%.
`Cc1cc(O)ccc1NC1=CC(=O)CC(C)(C)C1` was tested, and the inhibition was 0%.
For `C#CCNC(=O)C1=C[C@@H](c2ccccc2)[C@H](CCCO)[C@@H](OCC)O1`, the inhibition was -1%.
